Pf growth 96h = inhibits malaria parasite growth, 96 h | P. falciparum luciferase reporter growth, 96 h | Potency, µM (titrated, usually from 28.7 µM), for the others: at the highest dose activity change, negative = inhibition, actives largely listed as inhibitors | hit rate 6.9% among 320,000 | AID 504834; also: % is scaled to controls: 0 for no effect and ±100 for the full control effect
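P. falciparum expressing integrated firefly luciferase grown in erythrocytes (2% hematocrit, 0.05% parasitemia final) with compounds for 96 hours at 37 C, 5% CO2. Growth inhibition read as loss of luminescence after adding luciferase detection reagent.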
VACV mCherry inh = inhibitors of vaccinia virus infection (mCherry reporter signal) | AID 720579 | Vaccinia virus mCherry reporter infection, fluorescence | hit rate 0.63% among 310,000 | Potency, µM (highest dose often 36.5 µM), inactives show at the highest dose activity change, negative = inhibition, usual class: inhibitors; calls by dose curve; tested in A549 cells; also: % is scaled to controls: 0 for no effect and ±100 for the full control effect; nearly all actives have a fitted effect of over 35% in size
NS1 function inh = influenza NS1 inhibition. Potency, µM (highest dose often 46.1 µM), without a hit: at the highest dose activity, positive = more growth. hit rate 0.4% among 270,000. AID 2326; calls by dose curve; also: actives are rising curves; nearly all actives have a fitted effect of over 50% in size
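Growth recovery, yeast-based: influenza A NS1 expressed in S. cerevisiae causes slow growth, and suppressors are detected by OD600. The parent strain without NS1 is used as positive control.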
Vaccinia Venus = vaccinia inhibition (Venus reporter); Vaccinia virus Venus reporter expression, fluorescence; Potency, µM (doses to about 36.5 µM), without a hit: top-dose activity change, negative = inhibition, most hits filed as inhibitors; hit rate 0.46% among 330,000; AID 720580; calls by dose curve; tested in A549 cells; also: % is scaled to controls: 0 for no effect and ±100 for the full control effect; nearly all actives have a fitted effect of over 30% in size
HCV inh = HCV inhibition; Huh7.5.1 HCVcc-Cre infection, luciferase reporter, 44 h; AID 651820; Potency, µM (top dose mostly 41.8 µM), inactives show at the top dose activity change, negative = inhibition, usual class: inhibitors; hit rate 3.4% among 340,000; also: % is scaled to controls: 0 for no effect and ±100 for the full control effect
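1,000 cells/well; 4 h culture; + compound; + HCVcc-Cre (~0.5 moi); 44 h; luciferase substrate, RT 15 min; read 15 sec.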
Pf growth 48h = P. falciparum growth inhibition at 48 hours (one generation) | P. falciparum luciferase growth in erythrocytes, 48 h | Potency, µM (doses to about 28.7 µM), without a hit: at the highest dose activity change, negative = inhibition, hits mostly inhibitors | hit rate 5.9% among 310,000; also: % is scaled to controls: 0 for no effect and ±100 for the full control effect
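Firefly luciferase activity from engineered P. falciparum reports growth; inhibitors lower the luminescent signal. Cultures contained 2% hematocrit erythrocytes at 0.1% final parasitemia.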
* = called active by the depositor; i = inactive; ? = inconclusive; / = no result given; [ ] = remark or other dose. Compounds with a hit are over-represented: about 11% of the library has one in this group of screens. Unless noted, calls follow the shape of the dose curve; as a rule, active = well fitted inhibition curve with a large enough effect; inconclusive = small, poorly fitted or top-dose-only effect, or another doubt; inactive = no such curve, though single readings can be large or run the other way. Potency is read from the fitted curve at half-maximal effect.

SMILES | Pf growth 96h | VACV mCherry inh | NS1 function inh | Vaccinia Venus | HCV inh | Pf growth 48h
Cc1ccc(-c2c[n+](Cc3cccc(Cl)c3)c3n2CCC3)cc1 | ? | -24% | -5% | -23% | -26% | ?
CCCCOc1ccccc1C1CC(=O)Nc2cc(OC)c(OC)cc21 (configuration not stated) | / | 7% | / | 4% | / | /
c1ccc2c(N3CCOCC3)nc(N3CCOCC3)nc2c1 | 4.1µM* | 0% | 20% | -14% | -28% | ?
CCOc1ccc(OCc2ccc(C(=O)NCc3ccncc3)o2)cc1 | -4% | i | -2% | -17% | 7.1µM* | 3%
COc1cc(NC(=O)Cc2ccccc2)cc(OC)c1 | 14% | -9% | 2% | -18% | 6% | /
Cc1ccc(Cc2nnc3n(-c4ccccc4)nc(C(=O)c4ccccc4)n3c2=O)cc1 | 13µM* | / | 3% | / | ? | 13µM*
CCOc1cc(-c2sc(Nc3ccc(CC)cc3)n[n+]2-c2ccccc2)ccc1OC | ? | 16% | / | 5% | -21% | 10µM*
N#Cc1c(Cl)nsc1NC(=O)c1ccccc1 | 0% | / | / | / | 14µM* | ?
c1ccc2sc(C3CCNCC3)nc2c1 | 4% | -16% | 0% | -14% | 6% | 1%
CCOc1ccc(/C=N/Nc2ccccn2)cc1OC | 105% | -25% | / | -15% | -22% | 204%
Cc1ccc(-c2csc3nc(SCC(=O)N(C)C)n(Cc4ccccc4)c(=O)c23)cc1 | ? | -6% | ? | ? | 32µM* | 13µM*
C[C@]12C=CC(=O)C=C1C=C[C@@H]1C2CC[C@]2(C)C(=O)CCC12 (some centres not stated) | ? | / | 5% | / | 27% | -12%
CN(C)CCCCNCCCNC(=O)/C=N\O | 36% | i | 4% | -4% | 28% | /
CCOC(=O)[C@H]1[C@H]2COc3ccc(Cl)cc3[C@@H]2N2C(=O)c3cc(Cl)ccc3NC(=O)[C@@]12C | 10µM* | i | / | -27% | ? | ?
Cc1ccc(C2C3=C(CC(C)(C)CC3=O)OC3=C2C(=O)CC(C)(C)C3)cc1 | -6% | 0% | 2% | -13% | 11% | 10µM*
Cc1ccc(S(=O)(=O)Cn2nnnc2C(C(C)C)N2CCN(Cc3ccco3)CC2)cc1 (configuration not stated) | 10% | -20% | -13% | -40% | 13% | 10µM*
Cc1ccc(N2C(=O)c3ccc(C(=O)N4CCN(c5ccccc5F)CC4)cc3C2=O)cc1 | 9.3µM* | 0% | ? | -15% | 0% | 5%
Cc1cc(C)c2c(N=NN(C)C)[nH]nc2n1 | 100% | -9% | -120% | -7% | 11% | 5%
COc1ccc(N(CC(=O)Nc2cc(Cl)ccc2OC)S(=O)(=O)c2c(C)[nH]c(=O)[nH]c2=O)cc1 | 0% | -4% | 1% | -6% | -3% | -18%
COC(=O)CCC(=O)OC1(C)C(=O)C2=CN(C3CC3)C(c3ccc(OC)cc3)=CC2=C(Br)C1=O (configuration not stated) | / | -6% | / | -4% | 7% | /
Cc1c(C)n(C)c2ccc(C(=O)NCCCN(C)C3CCCCC3)cc12 | ? | -12%[7.34 µM] | 9% | -6%[7.34 µM] | -20% | 0%
CCNC(=S)N(CCc1c(C)[nH]c2ccc(C)cc12)Cc1cccnc1 | ? | -20% | 5% | -16% | ? | ?
CCOC(=O)c1nnn(-c2nonc2N)c1-c1ccc(Cl)cc1 | ? | / | / | / | -1% | 12µM*
CN(C)C1(CNC(=O)COc2cccc(Cl)c2)CCCCC1 | / | 14% | / | 6% | / | /
S=C(Nc1ccccc1Cl)N(Cc1cccnc1)Cc1ccco1 | ? | -20% | -4% | -7% | -16% | 4.1µM*
SMILES | Pf growth 96h | VACV mCherry inh | NS1 function inh | Vaccinia Venus | HCV inh | Pf growth 48h
O=C(NNC1=NS(=O)(=O)c2ccccc21)c1cccc([N+](=O)[O-])c1 | ? | / | 2% | / | 3% | ?
CCOC(=O)CSc1nc2sc3c(c2c(=O)n1CC)CCCC3 | / | -4% | / | -8% | / | /
COCCn1c(SCC(=O)Nc2ccc(NC(C)=O)cc2)nc2c([nH]c3ccccc32)c1=O | 9% | -7% | 3% | -9% | ? | ?
Cc1ccc(OCCNC(=O)CCNS(=O)(=O)c2ccc3ccccc3c2)cc1 | -4% | / | / | / | ? | ?
CCc1cc2c(s1)N(CC(=O)OC)C(=O)CN=C2c1ccccc1OC | 8.3µM* | -19% | -13% | 13% | -1% | 7%
Cn1c(=O)cc(N)n(-c2ccccc2)c1=O | 23% | -12% | 4% | -11% | 11% | 19%
C=CCn1cnc2c(c1=O)c1nc3ccccc3nc1n2Cc1ccccc1 | ? | / | -2% | / | -7% | -8%
COc1ccc(Cl)cc1C(=O)Nc1c2c(nn1-c1ccc(Cl)cc1)CS(=O)(=O)C2 | / | -15% | / | -3% | / | /
Cc1occc1-c1nnc(SCC(=O)c2ccc(F)cc2)n1Cc1ccco1 | / | -15% | -2% | -16% | ? | -15%
CC(Sc1n[nH]c(N)n1)C(=O)Nc1ccccc1-c1ccccc1 (configuration not stated) | -24% | / | / | / | -3% | 4%
COc1ccc(C2Nc3ccccc3C(=O)N2c2ccc(C)cc2)cc1Cn1nc(C)c([N+](=O)[O-])c1C (configuration not stated) | ? | 0% | 20% | -11% | ? | ?
CCCCc1cn([C@@H](CCCCNC(=O)OC(C)(C)C)C(=O)N2CCN(C(=O)OC(C)(C)C)CC2)nn1 | 10µM* | -9% | -2% | -17% | 14% | 15µM*
O=C(c1ccc(C#CC2(O)CCCCC2)cc1)N1CCN(Cc2ccccc2)CC1 | 10µM* | / | -20% | -22% | 4% | ?
O=C(Nc1ccc(N2CCCC2)cc1)C(c1ccccc1)c1ccccc1 | 4.7µM* | -19% | 17% | -2% | -1% | /
CCOc1ccc(CCNC(=O)c2cccc(S(=O)(=O)N3CCOCC3)c2)cc1OCC | ? | i | / | -17% | ? | ?
COC(=O)[C@@]1(Cc2ccc(OC)cc2)[C@@H]2C(=CC(=O)[C@H]2CC(=O)C(=O)N2CCCC2)CN1C(=O)c1ccccc1 | ? | ? | -16% | -20% | -11% | 10µM*
O=C1CN(C(=O)COC(=O)C2CCN(S(=O)(=O)c3ccccc3C(F)(F)F)CC2)c2ccccc2N1 | / | / | 0% | / | 10% | 3.7µM*
CCNc1nc(NCC)n2c(SCC(=O)Nc3ccc(CC)cc3)nnc2n1 | ? | -16% | / | -7% | ? | 10µM*
COc1ccc(C(=O)N2CCc3cc(OC)c(OC)cc3C2c2cccc([N+](=O)[O-])c2)cc1OC (configuration not stated) | ? | -7% | 0% | 1% | -42% | 13µM*
Cc1ccc(C(C)C)c(OCCNC(=S)Nc2cccc3ccccc23)c1 | ? | / | 5% | / | 32µM* | 9.3µM*

Source: PubChem BioAssay (National Center for Advancing Translational Sciences (NCATS))
